# In the supplement of paper PMC10849652:
# Of roughly 7,900 targets only a part is listed; those with a hit were picked by preference. About 0.6% of all pairs of compound and target were hits. Unmarked numbers belong to inactive results.
# Compound: c1cn2cc(-c3ccc4cn[nH]c4c3)nc(Nc3ccc(N4CCOCC4)cc3)c2n1 [entospletinib]
# Assay: log2 fold change, soluble protein after heating vs DMSO (PISA); higher = thermal stabilisation; K562 cells, 10 uM, 30 min; active = over 0.2 and 3.5 SD of the protein, either way, in both replicates (recomputed)
# Summary of the method: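 Quantification of soluble protein used TMTpro 16plex LC-MS/MS, with channel sums equalised. Samples were the supernatant after 21,000xg for 90 min of pooled aliquots from K562 cells (2×10^6 cells/mL) treated with 10 μM compound for 30 min, heated for 3 min over 48°C-58°C, and extracted in PBS with 0.5% NP-40 at 4°C. Values, from duplicates, describe thermal stability against control samples on a log2 fold-change scale.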
# UniProt P63218, sequence (P63218 whole entry, looked up): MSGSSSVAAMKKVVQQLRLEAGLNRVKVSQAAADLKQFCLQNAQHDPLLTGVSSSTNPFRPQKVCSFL
# UniProt Q9H4G4, sequence (Q9H4G4 whole entry, looked up): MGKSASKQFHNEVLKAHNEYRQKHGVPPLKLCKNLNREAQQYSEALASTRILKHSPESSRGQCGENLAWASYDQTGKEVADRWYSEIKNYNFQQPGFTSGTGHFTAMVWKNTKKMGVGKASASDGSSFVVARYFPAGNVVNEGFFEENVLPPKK
# UniProt P30519, sequence (P30519 whole entry, looked up): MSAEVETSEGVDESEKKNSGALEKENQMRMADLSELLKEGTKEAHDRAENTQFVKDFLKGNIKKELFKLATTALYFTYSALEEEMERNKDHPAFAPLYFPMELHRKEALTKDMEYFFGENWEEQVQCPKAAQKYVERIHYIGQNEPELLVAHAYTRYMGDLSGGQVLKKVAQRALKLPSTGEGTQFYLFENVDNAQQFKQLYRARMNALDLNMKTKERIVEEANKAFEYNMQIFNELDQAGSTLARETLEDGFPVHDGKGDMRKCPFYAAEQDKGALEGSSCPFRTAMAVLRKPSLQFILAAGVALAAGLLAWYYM
# UniProt Q86YM7, sequence (Q86YM7 whole entry, looked up): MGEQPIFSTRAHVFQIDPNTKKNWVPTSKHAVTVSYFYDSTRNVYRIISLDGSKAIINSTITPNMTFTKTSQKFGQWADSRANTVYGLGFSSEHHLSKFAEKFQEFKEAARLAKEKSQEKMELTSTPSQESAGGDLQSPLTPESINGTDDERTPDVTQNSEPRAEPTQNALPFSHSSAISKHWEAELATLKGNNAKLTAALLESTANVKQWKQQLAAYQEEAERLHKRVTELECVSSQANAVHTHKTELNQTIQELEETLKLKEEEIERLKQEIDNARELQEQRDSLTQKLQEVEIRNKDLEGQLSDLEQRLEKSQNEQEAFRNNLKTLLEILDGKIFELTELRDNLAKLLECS
# UniProt O00458, sequence (O00458 whole entry, looked up): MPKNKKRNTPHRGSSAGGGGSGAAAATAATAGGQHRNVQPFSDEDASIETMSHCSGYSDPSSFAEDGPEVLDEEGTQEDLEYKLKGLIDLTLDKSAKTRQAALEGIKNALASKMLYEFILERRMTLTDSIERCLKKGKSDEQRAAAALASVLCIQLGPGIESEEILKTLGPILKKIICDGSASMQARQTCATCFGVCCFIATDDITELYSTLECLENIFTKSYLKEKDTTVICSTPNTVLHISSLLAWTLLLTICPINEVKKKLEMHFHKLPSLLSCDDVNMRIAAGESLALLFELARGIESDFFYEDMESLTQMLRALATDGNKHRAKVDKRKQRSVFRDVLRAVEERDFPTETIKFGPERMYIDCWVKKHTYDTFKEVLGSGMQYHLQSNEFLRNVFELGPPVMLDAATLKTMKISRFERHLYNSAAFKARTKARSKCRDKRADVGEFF
# UniProt Q86UL3, sequence (Q86UL3 whole entry, looked up): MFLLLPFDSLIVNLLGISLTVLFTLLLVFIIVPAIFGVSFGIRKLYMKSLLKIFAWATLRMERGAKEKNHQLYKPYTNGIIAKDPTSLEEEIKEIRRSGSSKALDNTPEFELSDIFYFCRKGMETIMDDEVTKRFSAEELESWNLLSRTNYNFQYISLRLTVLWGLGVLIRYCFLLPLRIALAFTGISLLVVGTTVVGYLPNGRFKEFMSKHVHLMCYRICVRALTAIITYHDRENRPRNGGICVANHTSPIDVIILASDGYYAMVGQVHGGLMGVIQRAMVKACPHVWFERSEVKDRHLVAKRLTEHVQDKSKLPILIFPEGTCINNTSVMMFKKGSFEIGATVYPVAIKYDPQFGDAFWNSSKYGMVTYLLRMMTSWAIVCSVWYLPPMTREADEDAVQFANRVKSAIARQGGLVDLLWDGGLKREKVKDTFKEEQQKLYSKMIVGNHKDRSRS
# UniProt O14929, sequence (O14929 whole entry, looked up): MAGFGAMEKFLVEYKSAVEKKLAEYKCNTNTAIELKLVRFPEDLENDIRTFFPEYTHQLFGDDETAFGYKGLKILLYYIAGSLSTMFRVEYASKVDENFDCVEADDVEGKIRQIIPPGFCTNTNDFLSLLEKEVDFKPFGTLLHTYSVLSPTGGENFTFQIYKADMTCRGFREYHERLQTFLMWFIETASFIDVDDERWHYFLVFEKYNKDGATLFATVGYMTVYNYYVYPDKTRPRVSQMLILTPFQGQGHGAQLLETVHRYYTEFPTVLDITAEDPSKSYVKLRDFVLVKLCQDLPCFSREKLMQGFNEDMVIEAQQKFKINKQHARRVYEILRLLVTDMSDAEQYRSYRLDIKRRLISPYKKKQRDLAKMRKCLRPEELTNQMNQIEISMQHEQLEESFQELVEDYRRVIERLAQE
# UniProt Q9UQC2, sequence (Q9UQC2 whole entry, looked up): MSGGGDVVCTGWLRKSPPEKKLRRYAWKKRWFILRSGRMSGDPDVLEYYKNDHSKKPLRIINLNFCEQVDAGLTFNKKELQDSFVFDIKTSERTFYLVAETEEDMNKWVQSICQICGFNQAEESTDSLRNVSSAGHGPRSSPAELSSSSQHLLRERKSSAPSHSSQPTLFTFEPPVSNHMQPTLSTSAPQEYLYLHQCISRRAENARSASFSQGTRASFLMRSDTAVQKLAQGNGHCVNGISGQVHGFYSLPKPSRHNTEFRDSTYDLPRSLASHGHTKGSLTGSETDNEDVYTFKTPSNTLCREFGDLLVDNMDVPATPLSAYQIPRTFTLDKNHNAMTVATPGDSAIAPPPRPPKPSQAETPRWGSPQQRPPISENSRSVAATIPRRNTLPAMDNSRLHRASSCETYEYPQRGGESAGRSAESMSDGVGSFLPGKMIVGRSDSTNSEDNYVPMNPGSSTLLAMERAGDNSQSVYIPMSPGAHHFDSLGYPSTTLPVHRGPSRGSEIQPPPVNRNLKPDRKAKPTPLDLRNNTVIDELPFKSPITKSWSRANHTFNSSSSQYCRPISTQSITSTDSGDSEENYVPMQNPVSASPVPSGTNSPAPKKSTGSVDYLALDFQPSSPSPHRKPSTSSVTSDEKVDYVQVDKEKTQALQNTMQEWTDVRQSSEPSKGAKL
# UniProt Q9UBN7, sequence (Q9UBN7 whole entry, looked up): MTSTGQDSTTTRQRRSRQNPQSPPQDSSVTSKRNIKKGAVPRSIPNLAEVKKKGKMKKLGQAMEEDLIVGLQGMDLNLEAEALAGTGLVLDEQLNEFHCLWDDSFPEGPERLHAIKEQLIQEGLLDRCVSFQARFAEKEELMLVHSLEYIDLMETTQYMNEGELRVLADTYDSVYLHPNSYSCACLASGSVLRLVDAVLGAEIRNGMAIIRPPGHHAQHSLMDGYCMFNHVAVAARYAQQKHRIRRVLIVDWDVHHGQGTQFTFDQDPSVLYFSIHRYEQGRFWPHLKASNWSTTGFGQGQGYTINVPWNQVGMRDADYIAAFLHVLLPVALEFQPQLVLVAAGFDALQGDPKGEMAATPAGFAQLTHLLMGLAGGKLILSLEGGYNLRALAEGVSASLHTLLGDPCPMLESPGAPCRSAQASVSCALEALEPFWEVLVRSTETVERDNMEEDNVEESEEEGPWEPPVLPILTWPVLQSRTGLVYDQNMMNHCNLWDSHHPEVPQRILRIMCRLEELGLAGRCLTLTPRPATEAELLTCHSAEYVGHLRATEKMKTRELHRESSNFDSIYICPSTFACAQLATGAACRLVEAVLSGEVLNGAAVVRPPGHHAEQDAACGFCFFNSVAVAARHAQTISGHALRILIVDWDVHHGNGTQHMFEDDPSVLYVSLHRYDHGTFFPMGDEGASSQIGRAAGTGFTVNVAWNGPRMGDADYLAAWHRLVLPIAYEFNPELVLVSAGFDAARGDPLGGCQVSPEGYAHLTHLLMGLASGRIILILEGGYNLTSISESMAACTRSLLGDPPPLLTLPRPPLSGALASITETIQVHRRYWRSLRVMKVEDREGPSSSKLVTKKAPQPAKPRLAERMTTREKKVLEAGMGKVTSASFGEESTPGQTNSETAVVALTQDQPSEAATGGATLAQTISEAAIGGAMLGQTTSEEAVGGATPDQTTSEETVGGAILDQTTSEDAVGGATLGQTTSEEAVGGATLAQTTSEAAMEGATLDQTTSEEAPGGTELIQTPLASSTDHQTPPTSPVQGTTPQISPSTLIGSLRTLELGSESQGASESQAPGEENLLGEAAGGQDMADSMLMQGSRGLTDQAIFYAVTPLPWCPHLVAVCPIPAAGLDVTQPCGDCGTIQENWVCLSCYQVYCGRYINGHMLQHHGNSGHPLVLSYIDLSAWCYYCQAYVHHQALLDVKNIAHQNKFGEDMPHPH
# UniProt Q92947, sequence (Q92947 whole entry, looked up): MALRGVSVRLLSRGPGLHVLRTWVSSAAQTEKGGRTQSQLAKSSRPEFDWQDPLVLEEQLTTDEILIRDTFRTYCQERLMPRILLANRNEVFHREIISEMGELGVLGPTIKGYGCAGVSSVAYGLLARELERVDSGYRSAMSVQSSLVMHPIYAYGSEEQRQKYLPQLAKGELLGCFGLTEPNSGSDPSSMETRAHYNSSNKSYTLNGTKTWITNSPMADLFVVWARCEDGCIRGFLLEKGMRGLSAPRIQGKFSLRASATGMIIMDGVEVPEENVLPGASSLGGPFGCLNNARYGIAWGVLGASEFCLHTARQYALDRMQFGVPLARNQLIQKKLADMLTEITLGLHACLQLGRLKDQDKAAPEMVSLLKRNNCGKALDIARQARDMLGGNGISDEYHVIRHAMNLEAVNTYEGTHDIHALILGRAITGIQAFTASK
# UniProt P0CL80, sequence (P0CL80 whole entry, looked up): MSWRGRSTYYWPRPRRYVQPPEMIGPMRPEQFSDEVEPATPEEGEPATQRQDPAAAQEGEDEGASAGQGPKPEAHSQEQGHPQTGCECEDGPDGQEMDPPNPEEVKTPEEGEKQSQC
# UniProt P23434, sequence (P23434 whole entry, looked up): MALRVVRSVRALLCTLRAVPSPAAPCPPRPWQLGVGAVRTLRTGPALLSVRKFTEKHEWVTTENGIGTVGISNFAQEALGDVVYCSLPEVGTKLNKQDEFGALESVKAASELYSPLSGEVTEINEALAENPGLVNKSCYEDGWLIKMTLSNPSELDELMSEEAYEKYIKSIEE
row,Target,log2 fold change
1,HDGFL2 (UniProt Q7Z4V5),-0.008
2,FAT2 (UniProt Q9NYQ8),0.119
3,"HBZ, A0A494C057",-0.048
4,FBXO3 (UniProt Q9UK99),0.013
5,IFRD1 (UniProt O00458),0.243
6,GABARAPL2 (UniProt P60520),-0.032
7,GLYR1 (UniProt Q49A26),0.041
8,IFI30 (UniProt P13284),-0.032
9,GMEB1 (UniProt Q9Y692),-0.027
10,GAPVD1 isoform 6 (UniProt Q14C86),0.045
11,IFT80 isoform 3 (UniProt Q9P2H3),-0.019
12,HPCAL1 (UniProt P37235),0.023
13,GUSB (UniProt P08236),0.11
14,FBXO42 (UniProt Q6P3S6),-0.049
15,HEATR3 (UniProt Q7Z4Q2),0
16,FKBP7 (UniProt Q9Y680),-0.012
17,HOMER1 (UniProt Q86YM7),0.056
18,GLUD1 (UniProt P00367),0.173
19,HDAC6 (UniProt Q9UBN7),0.034
20,GAB2 (UniProt Q9UQC2),0.046

row,Target,log2 fold change
1,GSTO1 (UniProt P78417),-0.046
2,GUK1 isoform 2 (UniProt Q16774),0.093
3,IGF2BP2 (UniProt Q9Y6M1),0.24
4,GSR (UniProt P00390),-0.047
5,GNG5 (UniProt P63218),0.062
6,GCSH (UniProt P23434),0.037
7,HNRNPC isoform 2 (UniProt P07910),0.274
8,GALK1 isoform 2 (UniProt P51570),-0.103
9,HDHD2 (UniProt Q9H0R4),-0.069
10,GPAT4 (UniProt Q86UL3),0.055
11,HMOX2 (UniProt P30519),0.014
12,FLNA (UniProt P21333),0.062
13,GLUD2 (UniProt P49448),0.14
14,GAGE12F (UniProt P0CL80),0.031
15,HK2 (UniProt P52789),-0.54 (active)
16,GCDH (UniProt Q92947),-0.026
17,HAT1 (UniProt O14929),-0.021
18,GLIPR2 (UniProt Q9H4G4),0.055
19,HNRNPUL1 (UniProt Q9BUJ2),-0.029
